Screening data: PubChem BioAssay, several laboratories
PKA-R2B activ: activates the human PKA-R2B holoenzyme complex. actives 0.079% (n = 340,000). P22694+P31323. PKA-R2B holoenzyme dissociation, Cy5-IP20 fluorescence polarization; R2B truncated from residue 108, S112A mutant; 0% DMSO only, 100% 113 µM cGMP. activation, % at 11.4 µM;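 active = activation above a cutoff set at the mean over all compounds plus 3 SD, cut at about 18% in these data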;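 note: higher means more holoenzyme dissociation and a rise in polarization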
Target sequence (P31323 whole entry, looked up, other chains not shown, the tested form may be a part): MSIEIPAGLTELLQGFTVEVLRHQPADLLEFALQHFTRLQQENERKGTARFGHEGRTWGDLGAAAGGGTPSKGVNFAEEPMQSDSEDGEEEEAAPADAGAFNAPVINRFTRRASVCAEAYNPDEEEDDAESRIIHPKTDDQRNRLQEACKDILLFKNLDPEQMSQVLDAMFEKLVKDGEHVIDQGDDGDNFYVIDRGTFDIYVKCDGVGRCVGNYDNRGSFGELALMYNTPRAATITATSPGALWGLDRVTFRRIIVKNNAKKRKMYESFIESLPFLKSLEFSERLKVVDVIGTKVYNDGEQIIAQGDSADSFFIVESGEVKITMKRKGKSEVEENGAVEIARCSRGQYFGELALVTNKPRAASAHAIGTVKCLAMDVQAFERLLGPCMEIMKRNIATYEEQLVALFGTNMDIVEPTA
SUMO Mot1 rescue: SUMOylation pathway inhibition by Mot1-301 growth rescue; S. cerevisiae Mot1-301 growth rescue, ATP luminescence, 38.5C; percent above DMSO median, 100 means doubled; growth rescue, % at 18.8 µM; actives 1% (n = 320,000); AID 2716;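 active = every valid replicate shows activation above 250% relative to neutral control wells; inactive = the rest, any valid replicate at or below 250%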;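 note: OY570 slx delta 5 strain wells were the positive control but not used for scaling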
PKA-R1A activ: activates the PKA-R1A holoenzyme complex | PKA-R1A dissociation, Cy5-IP20 fluorescence polarization; scaled: DMSO 0%, 113 µM cGMP 100% | activation, % at 11.4 µM | actives 0.083% (n = 340,000) | AID 504707;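 active = percent activation above the mean of all tested compounds plus 3 SD, cut at about 19% in these data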;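 note: higher means more PKAc released from R1A so a rise in polarization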
MsrA inh: inhibits bovine methionine sulfoxide reductase A; purified bovine MsrA, absorbance read-out; inhibition, % at 15.5 µM; actives 0.75% (n = 360,000); in the data active = inhibition above about 4.5%;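 note: 0% = vehicle wells with enzyme and 100% = reference inhibitor wells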
MsrA act: bovine methionine sulfoxide reductase A activation; purified bovine MsrA, absorbance read-out; activation, % at 10.6 µM; actives 0.3% (n = 360,000); in the data active = activation above about 7.5%;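 note: 0% = vehicle and 100% = reference activator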
Mot1 SUMO dose: yeast SUMO pathway inhibition in dose response; AID 493004; S. cerevisiae Mot1-301 galactose growth, ATP luminescence, 24 h; -100 = growth of slx-deleted rescue strain; growth activity, percent, % at 42 µM; 2,300 tested, under 10 active; shares compounds with SUMO Mot1 rescue;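 active = Signal drops as the depositor expects, and the fitted half-maximal dose is no more than ten times the top valid tested dose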;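 note: more negative values mean stronger growth rescue toward the control strain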
* hit, by the source's call; . = no result given; + = active, no number; [ ] = another dose, or the depositor's remark. The list is not random: actives were taken first. Their share in the collection is about 2%.

SMILES | PKA-R2B activ | SUMO Mot1 rescue | PKA-R1A activ | MsrA inh | MsrA act | Mot1 SUMO dose
O=C(NCc1ccccc1)[C@H]1CCCN1C(=O)[C@H]1CCCN1C(=O)c1ccccc1 | . | . | . | 0.7 | . | .
CCCN(C(=O)CCc1cn(CCC)c2ccccc12)c1ccc(Oc2cccnc2)cc1 | . | . | . | 0.6 | . | .
CC(C)(C)c1ccc(CN(Cc2ccccc2)C(c2ccccn2)c2nnnn2C(C)(C)C)cc1 (stereo unspecified) | -20.2 | 505.1* | -3.6 | 0.3 | -4.0 | -0.1
CCCCOCC1CN(CCCC)S(=O)(=O)c2c(Oc3ccc(C(C)C)cc3)cccc2O1 (stereo unspecified) | . | . | . | -0.4 | . | .
CCN(CC)/C(=N\S(=O)(=O)c1ccc(F)cc1)c1ccccc1 | -4.1 | 550.9* | -1.6 | -0.1 | -5.5 | -0.2[21 µM]
CC1(C(=O)NCc2ccccc2)CSCC(=O)N1Cc1ccco1 (stereo unspecified) | . | . | . | -0.4 | . | .
CN(C)CCCN(Cc1ccccc1)C(=S)Nc1ccc(F)c(Cl)c1 | -12.3 | 608.0* | -13.5 | 0.4 | -9.4 | 0.3
Cn1c(=O)n(C)c2cc(/C=N/NC(=O)c3ccc(Cl)cc3Cl)ccc21 | -1.9 | 15.3 | -11.6 | 3.5 | -3.0 | .
CCOC(=O)c1ccccc1NC(=O)CSc1ccc(-c2ccccn2)nn1 | 8.7 | 782.9* | 7.7 | 2.0 | 0.0 | 0.1
Cc1ccc(NC(=S)N/N=C/c2c(C)[nH]c3ccccc23)cc1 | -13.5 | 17.5 | 2.8 | 2.1 | -4.9 | .
COc1ccccc1NC(=O)N1CCN(C(=O)Nc2ccccc2OC)CC1 | 0.3 | + | 2.3 | -0.1 | 0.9 | -0.6
CC(C)CC(=O)NNC(=S)Nc1ccc(S(N)(=O)=O)cc1 | 8.7 | -10.5 | -2.8 | 2.3 | -0.7 | .
Cc1onc(-c2ccccc2)c1C(=O)NCC1CCN(C(=O)C(=O)c2cccs2)CC1 | . | . | . | -0.2 | . | .
Cc1cc(C)cc(NC(=O)CS(=O)(=O)c2ccccc2)c1 | 1.0 | 368.0* | 7.4 | -0.8 | -0.5 | -0.2
CCN(CC)C(=O)Cn1c(=O)n(CCCC(=O)NCc2ccccc2)c(=O)c2sccc21 | -1.6 | 539.5* | -1.5 | -0.5 | 0.6 | 0.7
CCn1c(CSCc2ccc(F)cc2)nnc1SCC(=O)NCc1ccccc1 | 2.3 | 924.1* | -8.7 | -0.3 | -0.4 | 0.2
CC(=O)c1ccccc1C(=O)N1CCCC(N2CCN(Cc3ccc4c(c3)OCO4)CC2)C1 (stereo unspecified) | 6.0 | 360.3* | 3.9 | 0.1 | -7.4 | 0.4
CC(NC(=O)C1CCCCC1)C(=O)NC1=NCCS1 (stereo unspecified) | -1.4 | 566.5* | 2.0 | 0.0 | 2.7 | 0.4
O=C(CN(CC1CCCO1)C(=O)CNS(=O)(=O)c1ccc(F)cc1)NCc1ccccc1 (stereo unspecified) | -15.0 | 886.2* | 5.9 | -0.6 | -10.0 | 0.3
OCCc1c[nH]c2cc(F)ccc12 | -4.0 | 566.2* | 1.8 | 1.1 | -0.2 | 0.3
COC(=O)C(C#N)(CCC(=O)c1ccccc1)CCC(=O)c1ccccc1 | . | . | . | 0.9 | -2.0 | .
Nc1[nH]c(C(=O)c2ccccc2)c(-c2cccc3ccccc23)c1C(=O)c1ccc(Br)cc1 | . | . | . | 0.2 | . | .
N#Cc1ccc(S(=O)(=O)N2CCCc3nc(-c4ccc(F)cc4)ccc32)cc1 | . | . | . | -0.4 | . | .
N#CC(Cc1cccs1)c1nc2ccccc2[nH]1 (stereo unspecified) | -11.4 | . | -3.1 | -0.3 | -2.0 | .
COc1ccc(S(=O)(=O)Nc2ccc(NC(C)=O)cc2)cc1OC | -13.2 | + | -3.7 | -0.1 | -0.3 | -0.1
C(=N\N1CCN(C2c3ccccc3-c3ccccc32)CC1)/c1ccncc1 | -4.2 | + | -1.5 | -0.2 | 5.0 | 0.3
CCOc1ccc(C(=O)Nc2ccc(N3CCN(C)CC3)cc2)cc1 | -1.0 | -7.4 | 0.2 | -0.4 | 0.1 | .
